# Laboratory results taken from PubChem BioAssay AID1117361 (Southern Research Institute, 2015).
# The campaign covered roughly 3,600 compounds. About 900 (25%) were called active. The rule behind the calls is not given here. A selection follows. Measured potencies and affinities stand elsewhere.
# Target: Protein Tat (Human immunodeficiency virus type 1 group M subtype B (isolate HXB2)) (UniProt P04608)
# Experiment: inhibitors of Tat binding to TAR RNA, dose response, counter-screen for Vif-APOBEC3G degradation inhibitor project, biochemical, fluorescence polarization, FAM-labeled TAR RNA (AID 1117361)
# Settings: outcome: dose series up to 100 µM unless noted; series mostly up to 100 µM
row,Compound,outcome
1,O=C1C=C(c2c(O)ccc3ccccc23)c2ccccc2C1=O,inactive
2,COc1ccc(CCN2CC(C(=O)NCC(c3ccccc3)N(C)C)CC2=O)cc1OC (centres undefined),inactive
3,COc1cc2c(cc1OC)C(C)N(C(=O)c1cc3n(n1)C(C(F)(F)F)CC(c1ccco1)N3)CC2 (centres undefined),inactive
4,Cc1[nH]c(=O)[nH]c(=O)c1S(=O)(=O)N1CCCC(C(=O)NCCc2ccccc2)C1 (centres undefined),inactive
5,CCC(C)[C@H](NC(=O)N1CCCC1)C(=O)O (some centres undefined),inactive
6,CCOC(=O)c1[nH]nc(-c2c(O)cc(C)cc2O)c1-c1csc(C)n1,inactive
7,CC(=O)N1CCc2cc(S(=O)(=O)NC(C(=O)NC3CCCc4ccccc43)C(C)C)ccc21 (centres undefined),inactive
8,Cc1nc2ccc(S(=O)(=O)NC(C(=O)N3CCC(C)CC3)C(C)C)cc2s1 (centres undefined),inactive
9,COC(=O)C1CCCN1S(=O)(=O)c1ccc2ccccc2c1 (centres undefined),inactive
10,Cc1ccc(Nc2nc3ccccc3nc2-n2nc(C)cc2C)cc1,inactive
11,Cc1cc(SCC(=O)Nc2ccccc2C)nc(C)n1,inactive
12,Cc1c(Cl)cccc1NC(=O)CSc1nnc(C)n1-c1ccccc1,inactive
13,Cc1cccc(NC(=O)CSc2nnc(-c3ccccc3C)o2)c1,inactive
14,CC(C)Cn1c(SCC(=O)Nc2cccnc2Cl)nnc1-c1ccco1,inactive
15,COCCn1c(SCC(=O)Nc2cccc(C)n2)nnc1-c1ccco1,inactive
16,Cc1nc(SCC(=O)Nc2ccnc3ccccc23)n[nH]1,inactive
17,CCC1(C)Cc2c(sc(NC(=O)CCC(=O)O)c2C#N)CO1 (centres undefined),inactive
18,CCCSc1nc2c(cnn2-c2ccc(C)cc2)c(=O)[nH]1,inactive
19,CCCCc1cc(C(=O)Cc2ccccn2)c(O)cc1O,inactive
20,CC(C)NC(=O)c1ccc(COCC(F)(F)C(F)F)cc1,inactive
21,CN(C)CCOCCSc1ccc(Cl)cc1,inactive
22,CC(C)(NO)/C(=N\O)c1ccccc1,inactive

row,Compound,outcome
1,Cc1cc(Nc2ccc(Br)cc2)n2nc(C)nc2n1,inactive
2,CCc1cc2c(N3CCCCC3)ncnc2s1,inactive
3,CCOc1ccc(Nc2nc(Cc3nnc(SCC(=O)NCC4CCCO4)n3C)cs2)cc1 (centres undefined),inactive
4,CCOC(=O)c1c(C)[nH]c(C(=O)OCC(=O)N2c3ccccc3CC2C)c1C (centres undefined),inactive
5,S=C(Nc1cccc(Cl)c1)NC1CCCCC1,inactive
6,CC1CCc2[nH]c3ccc(C(=O)N(C)CC(=O)Nc4ccc(F)cc4)cc3c2C1 (centres undefined),inactive
7,CC(=O)Nc1ccc(NC(=O)CN(c2cccc(C(C)=O)c2)S(C)(=O)=O)cc1,inactive
8,Cn1nnc(NC(=O)c2cccc(F)c2)n1,inactive
9,O=C(NNC(=O)c1ccccc1F)c1cccc(-n2cccc2)c1,inactive
10,CC(=O)N1CCc2cc(S(=O)(=O)NCCC(=O)Nc3cccc(C)c3C)ccc21,inactive
11,CC(=O)c1cccc(NC(=O)c2cnn3ccccc23)c1,inactive
12,CCN(CC)C(=O)NCc1c(C)cc(C)cc1C,inactive
13,Cc1ccc(-n2[nH]c(=O)c3cccnc32)cc1,inactive
14,O=C(Nc1ccc(Cl)c(-c2nc3ccccc3[nH]2)c1)c1cccnc1,inactive
15,CCCCCCN(C(=O)CCCCCN1C(=O)NC(c2ccc(C(C)(C)C)cc2)C(C(=O)OCc2ccccc2)=C1C)C(C(=O)NCCCC)c1ccc(OCC(=O)OC)c(C(=O)OC)c1 (centres undefined),inactive
16,CCOC(CNC(=O)C(=O)Nc1cc2c3c(c1)CC(=O)N3CCC2)OCC,inactive
17,CCOC(=O)C1CCN(S(=O)(=O)c2cccc(-c3cn4cccc(C)c4n3)c2)CC1,inactive
18,C/C(=N\n1c(C)nc2ccccc2c1=O)c1ccc(C)o1,inactive
19,COc1ccc(C(=O)CSc2n[nH]c(N)n2)cc1,inactive
20,CCOC(=O)c1sc(-c2ccccc2)cc1NC(=O)CSc1nnnn1C,inactive
21,Cc1cc(C(=O)N2CCN(C/C=C/c3ccccc3)CC2)cs1,inactive
22,CC1=C(C(=O)N2CCCCC2)C2(CCC(C)CC2)OC1=O (centres undefined),inactive

row,Compound,outcome
1,COc1ccc(OC)c(S(=O)(=O)Nc2cnc3ccccc3c2)c1,inactive
2,COc1ccc(NS(=O)(=O)c2cccc(Cl)c2Cl)cc1S(=O)(=O)N1CCCCC1,inactive
3,COC(=O)CN1C(=O)C(O)=C(C(C)=O)C1c1ccc([N+](=O)[O-])cc1 (centres undefined),inactive
4,CC1(c2ccccc2)NC(=O)N(CC(=O)Nc2cccc(C#N)c2)C1=O (centres undefined),inactive
5,CS(=O)(=O)N1CCC(C(=O)Nc2ccccc2)CC1,inactive
6,O=C(CCc1ccccc1)Nc1ccc2c(c1)OCCO2,inactive
7,COc1ccccc1N(CC(=O)NC(C)C)S(=O)(=O)c1cccs1,inactive
8,CC(C)c1nnc(NC(=O)CCC(=O)NCc2ccco2)s1,inactive
9,O=C(CN1CCCCC1)Nc1nnc(-c2ccccc2)s1,inactive
10,O=C(Nc1cc(Cl)ccn1)C1CCN(S(=O)(=O)c2cccs2)CC1,inactive
11,O=C(Nc1ccncc1)C1CCN(S(=O)(=O)c2c(Cl)cccc2Cl)CC1,inactive
12,CC(=O)C1=C(N2CCCCC2)CCC1=O,inactive
13,Cc1ccc(CNC(=O)CN(c2cccc([N+](=O)[O-])c2)S(C)(=O)=O)cc1,inactive
14,CCCn1[nH]cc(SC)c(=O)c1=O,inactive
15,O=c1c(N=Nc2ccc(O)cc2)c(-c2ccccc2)[nH]n1-c1ccc([N+](=O)[O-])cc1,inactive
16,CC(SC1=NCCS1)C(=O)Nc1nnc(-c2ccc(Cl)cc2)s1 (centres undefined),inactive
17,CCn1cc(S(=O)(=O)CC(=O)Nc2ccc(OC)cc2)c2ccccc21,inactive
18,COc1cc(C(=O)Nc2ccc(S(=O)(=O)NC(C)C)cc2)cc(OC)c1OC,inactive
19,C#Cc1ccc([C@H]2C=C(C(=O)N3CCOCC3)O[C@@H](OCc3ccc(CO)cc3)C2)cc1,inactive
20,COc1ccccc1C(=O)Nc1cccc(-c2cn3ccsc3n2)c1,inactive
21,O=C(OCn1ncc(Br)c(Br)c1=O)c1ccc(F)cc1,inactive
22,C=CCc1ccc(OCCCCN2CC(C)OC(C)C2)c(OC)c1 (centres undefined),inactive

row,Compound,outcome
1,O=C(NCCCN1CCOCC1)C1(c2ccccc2)CCCC1,inactive
2,COc1ccc(C(=O)Oc2c(CN3CCOCC3)cc(Cl)c3cccnc23)cc1,inactive
3,O=[N+]([O-])c1cc(CN2CCN(c3cccc(C(F)(F)F)c3)CC2)c2cccnc2c1O,inactive
4,Cc1ccc(C(=O)Oc2ccc(Cl)c3cccnc23)cc1[N+](=O)[O-],inactive
5,Oc1c(CN2CCOCC2)cc(CN2CCOCC2)c(O)c1O,inactive
6,Cc1[nH]c2ccccc2c1C1=CC(=O)C=CC1=O,inactive
7,CC[n+]1c(/C=C2/C=C(C)CC(C)(C)C2)sc2ccc(OC)cc21,inactive
8,Cc1nn(CC(=O)NC2CC2)c(C)c1S(=O)(=O)N(C)C,inactive
9,C/C(N)=C(/C#N)C(=O)CSc1nnc(Nc2c(C)cccc2C)s1,inactive
10,CC(Oc1ccc(Cl)cc1)c1ccnn1S(C)(=O)=O (centres undefined),inactive
11,CC(=O)Nc1cc(NC(C)=O)cc(C(=O)N2CCCC3CCCCC32)c1 (centres undefined),inactive
12,CCC(=O)Nc1ccc(S(=O)(=O)NC[C@H]2O[C@@H](n3cc(C)c(=O)[nH]c3=O)C[C@@H]2O)cc1,inactive
13,CCOC(=O)CSc1nnc(-c2ccccc2NC(=O)c2ccccc2)o1,inactive
14,O=C(NCc1cn2ccccc2n1)c1ccc2c(c1)OCO2,inactive
15,Cn1ncc2c(Nc3ccc4ccccc4c3)ncnc21,inactive
16,CCC(C)N1C(=O)S/C(=C/c2ccc(Sc3nc4ccccc4[nH]3)o2)C1=O (centres undefined),inactive
17,COc1cccc(-c2cc(C(=O)Nc3cnn(Cc4ccccc4C)c3)no2)c1,inactive
18,Cc1ccc(S(=O)(=O)N2CCN(C(C(=O)Nc3ccc(F)cc3)c3ccccc3)CC2)cc1 (centres undefined),inactive
19,CC(C)c1ccc(NC(=O)C(c2ccccc2)N2CCC3(CC2)OCCO3)cc1 (centres undefined),inactive
20,Cc1[nH]c2ccccc2c1C(=O)Cn1c(=O)oc2ccccc21,inactive
21,O=C(CCC(=O)OCC(=O)c1ccc(F)cc1)NC1CCCCC1,inactive
22,CCOC(=O)C1=C(CSc2nc(C)ccc2C#N)OC(N)=C(C#N)C1c1cccc(OC)c1OC (centres undefined),inactive

row,Compound,outcome
1,O=C(CN(c1ccc(F)cc1)S(=O)(=O)c1ccc2c(c1)OCCO2)NCc1ccccn1,inactive
2,COc1ccc(N(CC(=O)NCc2ccccc2C)S(=O)(=O)c2ccc(C)cc2)cc1OC,inactive
3,NNC(=O)c1ccc(N2CCc3ccccc32)c([N+](=O)[O-])c1,inactive
4,O=C(NCc1ccncc1)c1cnccn1,inactive
5,COC(=O)c1ccc(NC(=S)NCCC2=CCCCC2)cc1,inactive
6,CC(=O)Nc1ccc(NC(=O)C(C)OC(=O)CCc2c[nH]c3ccccc23)cc1 (centres undefined),inactive
7,C=CCN(CC=C)C(=S)NC(=O)c1ccc([N+](=O)[O-])cc1,inactive
8,C/C(=N\NC(=O)c1cnccn1)c1ccc([N+](=O)[O-])cc1,inactive
9,CC1=CC(C)(C)N=C(Nc2nc(C)c3cc(C)cc(C)c3n2)N1,inactive
10,O=C(C/C=N/OCc1c(Cl)cccc1Cl)c1ccc(Cl)cc1,inactive
11,CC(C)(C)OC(=O)N1CCCC1C(=O)N1CCc2ccccc21 (centres undefined),inactive
12,CC(=O)c1cc2c(cc1NC(=O)CSc1nc3ccccc3o1)OCO2,inactive
13,O=[N+]([O-])c1ccc2nc(-c3ccccc3)oc2c1,inactive
14,CC(=O)NNC(=O)C(O)(c1ccccc1)c1ccccc1,inactive
15,CC(C)c1ccc(S(=O)(=O)/N=C2/C=CC(=O)c3ccccc32)cc1,inactive
16,CCc1ccc(S(=O)(=O)/N=C2\C=CC(=O)c3ccccc32)cc1,inactive
17,CN(C)c1ccc(NC(=O)Nc2cccc(Cl)c2)cc1,inactive
18,COc1ccc(C(=O)N2CCCN(C)CC2)cc1S(=O)(=O)N1CCCc2ccccc21,inactive
19,COC(=O)C1=C(C)NC(=O)NC1c1ccc2c(c1)OCO2 (centres undefined),inactive
20,Cc1ccc(CCNC(=O)C2CCN(S(=O)(=O)c3ccc4c(c3)CCC(=O)N4)CC2)cc1,inactive
21,CC1CCCC(NC(=O)C2CCC(CNc3c(N4CCCC4)c(=O)c3=O)CC2)C1C (centres undefined),inactive
